Compound activity as filed in PubChem.
In the library only some 7.3% were active in any assay of this set; here they are far more common.
FMDV antiviral – High Throughput Screening for Foot and Mouth Disease Virus Antivirals | FMDV antiviral cell-based qHTS | Potency, µM (doses to about 57.9 µM), for the others: at the top dose activity change, negative = inhibition, actives largely listed as inhibitors | 1.2% of 410,000 active; calls by dose curve; tested in HEK293T cells; also: read-out not given here; potency is read from the fitted curve at half-maximal effect; nearly all actives have a fitted effect of over 45% in size
VACV Venus inh – qHTS for Stage-Specific Inhibitors of Vaccinia Orthopoxvirus: Venus Reporter Primary qHTS; Vaccinia virus Venus reporter expression, fluorescence; Potency, µM (titrated, usually from 36.5 µM), without a hit: at the top dose activity change, negative = inhibition, actives largely listed as inhibitors; 0.46% of 330,000 active; AID 720580, 2013; calls by dose curve; tested in A549 cells; also: potency is read from the fitted curve at half-maximal effect; nearly all actives have a fitted effect of over 30% in size
VACV mCherry inh – qHTS for Stage-Specific Inhibitors of Vaccinia Orthopoxvirus: mCherry Reporter Primary qHTS; Potency, µM (doses to about 36.5 µM), for inactives: at the top dose activity change, negative = inhibition, most hits filed as inhibitors; 0.63% of 310,000 active; AID 720579, 2013; Vaccinia virus mCherry reporter infection, fluorescence; calls by dose curve; tested in A549 cells; also: potency is read from the fitted curve at half-maximal effect; nearly all actives have a fitted effect of over 35% in size
HCMV inh – qHTS Assay for inhibitors of the human cytomegalovirus (HCMV). HFF cells, HCMV-luciferase reporter, 72 h; active compounds read low. activity change, negative = inhibition, % at 57.5 µM. 4.5% of 410,000 active. AID 1259415, 2018; in the data active = activity change below about -60%; inconclusive = no clear call, values can overlap the other calls; inactive = above about -39%
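Screen run at 2 compound doses on HFFs infected with reporter HCMV, MOI 1 PFU/cell. Luciferase activity from cell lysates at 72 h post infection gave inhibition relative to buffer-only and Salinomycin wells.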
HCV inhibitor – qHTS Assay for Inhibitors of Hepatitis C Virus (HCV); Potency, µM (doses to about 41.8 µM), for inactives: at the highest dose activity change, negative = inhibition, most hits filed as inhibitors; Huh7.5.1 HCVcc-Cre infection, luciferase reporter, 44 h; 3.4% of 340,000 active; AID 651820, 2012; active = well fitted inhibition curve with a large enough effect; inconclusive = small, poorly fitted or top-dose-only effect, or another doubt; inactive = no such curve, though single readings can be large or run the other way; also: potency is read from the fitted curve at half-maximal effect
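Compounds are dispensed onto cells plated 4 h earlier at 1,000 per well, with HCVcc-Cre virus (about 0.5 moi) added next. Following 44 h of culture, luminescent signal is measured for 15 sec after 15 min with substrate at room temperature.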
An asterisk follows results filed as active; ! = not confirmed by another sample. % is scaled to controls: 0 for no effect and ±100 for the full control effect.

Cc1ccccc1-c1noc(CSc2nnc(Cc3ccccc3)n2-c2ccc(F)cc2)n1 was read as FMDV antiviral 0.0%, VACV Venus inh -17.6%, VACV mCherry inh inactive and HCMV inh 12.0.
For O=C(Nc1cccc(F)c1)N1CCCC2(CCN(C(=O)c3cc(C(F)(F)F)cc(C(F)(F)F)c3)CC2)C1 the results were FMDV antiviral -5.3%.
For CC(=O)N1CCCC1c1nc2ccccc2n1Cc1cccc(Cl)c1 (configuration not stated) the results were FMDV antiviral -30.5%, VACV Venus inh -0.4%, VACV mCherry inh -11.3% and HCMV inh 5.8.
CN1CCN(C(=O)c2cccc(-c3cc(O)c4ncccc4c3)c2)CC1 was read as FMDV antiviral -6.5% and HCMV inh -21.4.
Screening O=S(=O)(c1ccccc1)N1CCC(O)(CSc2ccc(Cl)cc2)CC1 returned FMDV antiviral inconclusive, VACV Venus inh -18.6%, VACV mCherry inh -26.9%, HCMV inh -34.6 and HCV inhibitor 3.55µM*.
Screening Cc1ccccc1OC(=O)CSc1nnc(-c2cccs2)o1 returned FMDV antiviral -22.1%, VACV Venus inh -4.1%, VACV mCherry inh -4.2% and HCMV inh 4.8.
O=C(Cc1ccc([N+](=O)[O-])cc1)Nc1nnc(C2CC2)s1 was read as FMDV antiviral -9.8%, VACV Venus inh 0.1%, VACV mCherry inh -0.9%, HCMV inh -12.5 and HCV inhibitor 3.8%.
`Oc1cccc(C(Nc2ccccn2)c2ccc3cccnc3c2O)c1Cl` (configuration not stated) gave FMDV antiviral -24.4%, VACV Venus inh inconclusive, VACV mCherry inh inconclusive and HCMV inh -82.3*.
Screening Cc1cccc(-n2cnc3cc(C(=O)NC4CCCCCC4)ccc32)c1 returned FMDV antiviral 3.1%, VACV Venus inh -28.0%, VACV mCherry inh -20.1% and HCMV inh -29.7.
Screening NCCCS(=O)(=O)O returned FMDV antiviral -29.3%, VACV Venus inh -14.3%, VACV mCherry inh -13.3%, HCMV inh inconclusive and HCV inhibitor 5.62µM*!.
`CN(C)C=NC(=O)c1cc(C(=O)c2ccc(Cl)cc2)c[nH]1` gave FMDV antiviral 23.3%, VACV Venus inh -11.4%, VACV mCherry inh -6.3%, HCMV inh -63.3* and HCV inhibitor inconclusive.
Screening CCc1ccc(C2Sc3ccccc3NC3=C2C(=O)c2ccccc23)cc1 (configuration not stated) returned FMDV antiviral 54.4%, VACV Venus inh -11.1%, VACV mCherry inh -13.1% and HCMV inh -84.5*.
Screening CCN(CC)S(=O)(=O)c1cccc(NC(=O)c2cc3ccccc3o2)c1 returned FMDV antiviral inconclusive, VACV Venus inh -14.2%, VACV mCherry inh -12.8%, HCMV inh 13.0 and HCV inhibitor 10µM*.
`CN1CCN(c2oc(COc3ccc(-c4ccccc4)cc3)nc2C#N)CC1` gave VACV Venus inh -17.0%, VACV mCherry inh -6.6%, HCMV inh 28.4 and HCV inhibitor 5.01µM*.
`CCCN1C(=O)C2(c3ccccc31)c1c(oc3ccc(F)cc3c1=O)C(=O)N2CCCOC(C)C` (configuration not stated) gave FMDV antiviral 1.9%, VACV Venus inh -10.9%, VACV mCherry inh -8.5% and HCMV inh -16.6.
`CCOc1ccc(CNC(=O)c2ccccc2NC(=O)c2nsc3ccccc23)cc1` gave FMDV antiviral 11.0%, VACV Venus inh inconclusive, VACV mCherry inh -20.6% and HCMV inh 124.6.
C[C@H]1CN([C@@H](C)CO)C(=O)CCCn2cc(nn2)CO[C@@H]1CN(C)C(=O)c1ccc2ccn(C)c2c1 was read as HCMV inh -6.8.
NCCCNc1nc(N)c([N+](=O)[O-])c(NC2CCCCC2)n1 was read as FMDV antiviral inconclusive, VACV Venus inh 3.16µM*, VACV mCherry inh inconclusive, HCMV inh -97.5* and HCV inhibitor 12.6µM*.
For O=C(c1cnccn1)N1CCC2(CCCN(Cc3nccs3)C2)CC1 the results were FMDV antiviral -4.7%.
NNC(=O)c1ccc(CSc2cccc3cccnc23)cc1 was read as FMDV antiviral 20.1%, VACV Venus inh -13.2%, VACV mCherry inh -5.0%, HCMV inh -1.4 and HCV inhibitor 5.4%.
COc1ccc(/C=N/Nc2nc(Nc3ccccc3)nc(N3CCCC3)n2)cc1 was read as FMDV antiviral -11.0%, VACV Venus inh -7.4%, VACV mCherry inh -5.0%, HCMV inh -0.1 and HCV inhibitor 10µM*.
Screening Cc1nc(N2CCN(c3ccccn3)CC2)c2c(C)c(C(=O)Nc3c(C)cc(Br)cc3C)sc2n1 returned FMDV antiviral -21.7%, HCMV inh -21.4 and HCV inhibitor inconclusive.
For CC(=O)Nc1cccc(NC(=O)CSc2ccc(-c3ccccn3)nn2)c1 the results were FMDV antiviral 6.8%, VACV Venus inh inconclusive, VACV mCherry inh inconclusive, HCMV inh inconclusive and HCV inhibitor inconclusive.
`Clc1cccc(N/N=C/c2ccc(N3CCOCC3)s2)c1` gave FMDV antiviral inconclusive, VACV Venus inh -2.9%, VACV mCherry inh -9.2%, HCMV inh -82.6* and HCV inhibitor 6.1%.
For COc1ccc(S[C@]2(c3nc(-c4cccnc4)no3)CC(=O)N[C@@H]2c2ccc(OC)cc2)cc1 the results were HCMV inh 23.5.
CC(C)N=C(NS(=O)(=O)c1ccccc1)C(Cl)(Cl)Cl was read as FMDV antiviral 0.0%, VACV Venus inh 11.2µM*, VACV mCherry inh 14.1µM*, HCMV inh -98.2* and HCV inhibitor inconclusive.
For COc1cc(C(=O)NCC(=O)N/N=C(C)\C=C\c2ccccc2)cc(OC)c1OC the results were FMDV antiviral -4.9%, VACV Venus inh -28.8%, VACV mCherry inh inconclusive, HCMV inh -72.6* and HCV inhibitor inconclusive.
`O=C(Cn1c(=O)n(Cc2ccccc2)c(=O)c2sc3ccccc3c21)Nc1ccc(F)cc1` gave FMDV antiviral -6.5%, VACV Venus inh -28.2%, VACV mCherry inh -21.4% and HCMV inh 4.5.
For COc1ccc(-c2sc3ccc(N4CCOCC4)cc3c2C#CC(C)(C)O)cc1 the results were FMDV antiviral -17.9%, VACV Venus inh -28.8%, VACV mCherry inh inactive, HCMV inh -32.1 and HCV inhibitor inconclusive.
O=C(NCCc1ccc(Cl)cc1)c1ccc(CS(=O)(=O)c2ccc(Cl)cc2)o1 was read as FMDV antiviral -9.1%, VACV Venus inh -13.5%, VACV mCherry inh -18.4% and HCMV inh -20.2.
For COc1cc(OC)cc(C(=O)NCC(=O)NCCN2C(=O)S/C(=C\c3ccccc3Cl)C2=O)c1 the results were FMDV antiviral -4.7%, HCMV inh -0.4 and HCV inhibitor 10µM*.
